GBA enhancer: glucocerebrosidase activity enhancement; P04062; L444P Gaucher fibroblasts, 4-MU-glucoside fluorescence, 3 days; activation, % at 10 µM; 30,000 compounds, 0.44% hits; AID 784; in the data active = activation above about 65%
Numbers stand for hits; - = inactive. The sample as a whole holds a higher share of hits than the screen did.

SMILES | GBA enhancer
Cc1cccc(OC(C)C(=O)N(Cc2cccs2)C2CCS(=O)(=O)C2)c1C (centres undefined) | -
CCOc1ccc(-c2nc(-c3ccc(OC)cc3)no2)cc1OCC | -
CCC(Sc1nc(C)cc(=O)[nH]1)C(=O)Nc1nnc(C)s1 (centres undefined) | -
Cc1c(C(=O)c2no[n+]([O-])c2C(=O)c2cnn(C)c2C)cnn1C | -
NC(=O)Cc1c[nH]c2cccc(O)c12 | -
CCOC(=O)CCCOC(=O)c1ccc(S(=O)(=O)N(C)C)cc1 | -
COC(=O)c1cn(C(=O)c2cccs2)c2ccccc12 | 89.3
COc1ccccc1C1c2c(oc3ccc(Cl)cc3c2=O)C(=O)N1c1cc(C)on1 (centres undefined) | -
O=C(COC(=O)C1c2ccccc2Oc2ccccc21)NC1CCS(=O)(=O)C1 (centres undefined) | -
COc1ccc(C)cc1Cn1c(S(C)(=O)=O)nc2ccccc21 | -
COc1ccc(C(CC(=O)O)NC(=O)c2cccs2)cc1 (centres undefined) | -
Cc1nc(NC(C)c2ccccc2)c2oc3ccccc3c2n1 (centres undefined) | -
COC(=O)c1ccc(S(=O)(=O)N(Cc2cc3cc4c(cc3[nH]c2=O)OCO4)C2CCCCC2)cc1 | -
CCOc1ccc(-c2noc(-c3ccncc3)n2)cc1OCC | 228.2
CCOC(=O)C1(Cc2ccc(O)cc2)NC(c2ccco2)C2C(=O)N(c3ccccc3F)C(=O)C21 (centres undefined) | -
CCn1cc(C(=O)Nc2ccc(C(=O)N3CCCC3)cc2)c(=O)c2ccc(C)nc21 | -
CCOC(=O)c1c(C2COc3ccccc3O2)csc1NC(=O)c1ccco1 (centres undefined) | -
CC(CS(=O)(=O)c1cccc2cccnc12)N1CCCCC1 (centres undefined) | 107.8
COc1ccccc1CN(Cc1ccco1)S(=O)(=O)c1ccc(-n2cnnn2)c(OC)c1 | -
COc1ccccc1C(c1nnnn1C(C)(C)C)N1CCN(Cc2ccncc2)CC1 (centres undefined) | -
COc1ccc(NS(=O)(=O)c2cccc3cccnc23)cc1 | -

Compound activity: PubChem BioAssay, The Scripps Research Institute Molecular Screening Center
